From PubChem BioAssay (Tox21)
Where “and” joins values, the source holds several entries; their conditions need not be identical. Equal values may be shown once. Records with an inconclusive call do not appear. Some compounds were tested as several samples or in several runs, with calls that do not always agree. Calls of active or inactive are those of the source. Unless noted, calls come from the whole dose curve; as a rule, active = well fitted curve in the direction sought with a large enough effect in the repeat runs; inconclusive = weak or mixed curves; inactive = no such curve, though single readings can be large; an effect the other way counts as inactive or inconclusive.

Columns and labels:
[1] = qHTS assay to identify small molecule antagonists of the estrogen related receptor (ERR) signaling pathway from Tox21 library - cell viability counter screen (AID 1224834); note: nearly all actives have a fitted effect of over 30% in size; note: potency is the fitted concentration of half-maximal effect
Method in brief: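 Compounds in DMSO were pinned onto ERR cells that had been incubated for 6 h, and the plates were held at 37 C for 17.5 h. CellTiter-Fluor reagent was then added and fluorescence was measured after 30 min.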

[2] = molecular target: Luciferin 4-monooxygenase (Photinus pyralis) (UniProt P08659); assay: qHTS assay to identify small molecule inhibitors of firefly luciferase (AID 1224835); note: nearly all actives have a fitted effect of over 25% in size; note: potency is the fitted concentration of half-maximal effect
Sequence of Luciferin 4-monooxygenase (Photinus pyralis) (P08659 whole entry, looked up): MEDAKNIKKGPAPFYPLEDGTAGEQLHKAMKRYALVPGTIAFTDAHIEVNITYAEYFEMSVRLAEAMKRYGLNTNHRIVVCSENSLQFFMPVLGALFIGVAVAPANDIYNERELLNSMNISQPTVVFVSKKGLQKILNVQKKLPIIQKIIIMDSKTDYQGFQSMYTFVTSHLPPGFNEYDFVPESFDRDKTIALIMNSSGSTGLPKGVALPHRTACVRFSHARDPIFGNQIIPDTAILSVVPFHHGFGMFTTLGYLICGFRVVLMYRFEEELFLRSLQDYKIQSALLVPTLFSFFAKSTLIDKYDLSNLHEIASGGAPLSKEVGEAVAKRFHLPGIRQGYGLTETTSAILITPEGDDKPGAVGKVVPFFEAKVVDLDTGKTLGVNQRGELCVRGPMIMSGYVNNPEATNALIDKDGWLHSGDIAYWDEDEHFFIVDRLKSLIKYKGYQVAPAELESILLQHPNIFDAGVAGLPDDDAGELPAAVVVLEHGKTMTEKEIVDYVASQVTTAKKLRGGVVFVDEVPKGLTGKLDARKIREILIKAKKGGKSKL
Method in brief: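 Inhibition of purified Photinus luciferase is measured by luminescence. Substrate levels (D-luciferin, ATP) sit at their KM values. Each compound is tested in a concentration series.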

[3] = qHTS assay to identify small molecule agonists of the constitutive androstane receptor (CAR) signaling pathway - cell viability counter screen (AID 1224836); note: nearly all actives have a fitted effect of over 45% in size; note: potency is the fitted concentration of half-maximal effect
Method in brief: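 Fluorescence from CellTiter-Fluor indicates live cells after 23 h exposure. The human hepatoma line expresses hCAR and a CYP2B6-2.2kb reporter. Incubation medium contains 0.75 uM PK11195 (final).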

[4] = qHTS assay to identify small molecule antagonists of the constitutive androstane receptor (CAR) signaling pathway - cell viability counter screen (AID 1224837); note: nearly all actives have a fitted effect of over 45% in size; note: potency is the fitted concentration of half-maximal effect
Method in brief: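 Cells are seeded, rested 4 hr at 37 C/5% CO2, dosed with compound (15-point series) and 50 nM CITCO, incubated a further 23 hr, and then CellTiter-Fluor reagent is added before fluorescence is read. The line is HepG2 with stable hCAR and CYP2B6-2.2kb.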

[5] = qHTS assay to identify small molecule antagonists of the estrogen related receptor signaling pathway with the pleiotropic PPARgamma coactivator (PGC) from Tox21 10K library - cell viability counter screen (AID 1224840; active = well fitted cell-killing curve with a large enough effect in the repeat runs, not every such curve was filed as active; note: nearly all actives have a fitted effect of over 40% in size; note: potency is the fitted concentration of half-maximal effect)
Method in brief: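 Cell viability is measured by CellTiter-Fluor fluorescence in PGC/ERR cells that receive compounds after a 6-hour attachment period and are then incubated 17.5 hours at 37 C.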

[6] = qHTS assay to identify small molecule antagonists of the estrogen related receptor signaling pathway with the pleiotropic PPARgamma coactivator (PGC) from Tox21 10K library (AID 1224841; call rule not given here; note: actives are mostly falling curves and most rising ones were filed inactive; nearly all actives have a fitted effect of over 50% in size; note: potency is the fitted concentration of half-maximal effect)
Method in brief: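 Cells stably carrying the PGC/ERR reporter, seeded at 2,000 per well, received pin-transferred compounds 6 h post-plating. Exposure lasted 18 h at 37 C. Signal: One-Glo luminescence.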

[7] = qHTS assay to identify small molecule agonists of the estrogen related receptor signaling pathway with the pleiotropic PPARgamma coactivator (PGC) from Tox21 10K library (AID 1224842); note: nearly all actives have a fitted effect of over 15% in size
Method in brief: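 Luminescence from One-Glo (30 min, room temperature) measured after PGC/ERR cells had 18 h at 37 C with pinned compound (23 nL in DMSO). Cells had been seeded at 2,000 per well and pre-incubated 6 h.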

[8] = molecular target: Thyrotropin receptor (Homo sapiens) (UniProt P16473); assay: qHTS assay to identify small molecule agonists of the thyroid stimulating hormone receptor (TSHR) signaling pathway (AID 1224843; calls by dose curve; note: nearly all actives have a fitted effect of over 45% in size)
Sequence of Thyrotropin receptor (Homo sapiens) (P16473 whole entry, looked up): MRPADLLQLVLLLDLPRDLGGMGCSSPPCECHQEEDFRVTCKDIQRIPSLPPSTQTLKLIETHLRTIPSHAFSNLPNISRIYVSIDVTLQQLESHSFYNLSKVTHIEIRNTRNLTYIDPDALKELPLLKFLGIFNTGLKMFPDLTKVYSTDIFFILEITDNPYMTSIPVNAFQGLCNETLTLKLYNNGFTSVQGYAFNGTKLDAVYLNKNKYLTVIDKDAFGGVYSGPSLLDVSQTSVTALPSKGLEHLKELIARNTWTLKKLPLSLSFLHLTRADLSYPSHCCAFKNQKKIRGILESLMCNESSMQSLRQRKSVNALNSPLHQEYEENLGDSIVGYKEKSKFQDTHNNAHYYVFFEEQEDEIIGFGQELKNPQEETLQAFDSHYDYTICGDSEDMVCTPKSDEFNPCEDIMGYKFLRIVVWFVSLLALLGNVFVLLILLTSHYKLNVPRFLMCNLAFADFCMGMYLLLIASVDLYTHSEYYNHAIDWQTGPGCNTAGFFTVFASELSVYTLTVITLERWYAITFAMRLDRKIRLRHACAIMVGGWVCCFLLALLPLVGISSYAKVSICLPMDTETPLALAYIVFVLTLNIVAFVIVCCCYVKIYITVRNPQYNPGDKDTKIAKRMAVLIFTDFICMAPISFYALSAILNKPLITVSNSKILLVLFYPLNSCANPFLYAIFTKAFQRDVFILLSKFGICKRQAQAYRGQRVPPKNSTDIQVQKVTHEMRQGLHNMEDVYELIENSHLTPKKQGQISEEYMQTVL
Method in brief: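 Agonist activity read as cAMP rise via d2/cryptate HTRF competition, 1 h room-temperature detection, in HEK293 cells expressing TSHR. Fifteen-point titrations, each run in triplicate, with a 30 min room-temperature incubation beforehand.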

[9] = qHTS assay to identify small molecule agonists of the hypoxia (HIF-1) signaling pathway - cell viability counter screen (AID 1224844; calls by dose curve; note: nearly all actives have a fitted effect of over 50% in size)
Method in brief: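 Viability counter screen: HRE-bla ME-180 cells plated 5 hrs before compound addition, treated 17 hrs at 37C and 5% CO2, then CellTiter-Glo added after the FRET reporter read; luminescence after 30 min.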

[10] = qHTS assay to identify small molecule agonists of the hypoxia (HIF-1) signaling pathway (AID 1224846; active = well fitted activation curve with a large enough effect in the signal ratio in the repeat runs, not every such curve was filed as active; the % refers to the signal ratio)
Method in brief: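 Agonist mode reporter screen. ME-180 cells stably expressing bla under HRE control received test compounds in DMSO for 17 hrs (37C, 5% CO2), and beta-lactamase activity was then detected with the CCF4-AM FRET substrate.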

[11] = qHTS assay to identify small molecule agonists of H2AX - cell viability counter screen (AID 1224847; calls by dose curve; note: nearly all actives have a fitted effect of over 30% in size; note: potency is the fitted concentration of half-maximal effect)
Method in brief: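 Viability of CHO-K1 (wild type) cells after 3 hr compound exposure was measured by CellTiter-Glo luminescence.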

[12] = qHTS assay to identify small molecule antagonists of the estrogen related receptor (ERR) signaling pathway from Tox21 library (AID 1224848); note: nearly all actives have a fitted effect of over 50% in size; note: potency is the fitted concentration of half-maximal effect
Method in brief: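 Luciferase luminescence (ONE-Glo, 30 min room temperature) was the read-out. Cells of the NTP-supplied ERR line, 2,000 per well, were given 6 h at 37 C before compound addition in DMSO and 18 h exposure at 37 C.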

[13] = qHTS assay to identify small molecule agonists of the estrogen related receptor (ERR) signaling pathway from Tox21 library (AID 1224849; calls by dose curve; note: nearly all actives have a fitted effect of over 15% in size); details: ERR reporter cell line, ONE-Glo luciferase, 18 h
Method in brief: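 Quantitative HTS in agonist format: NTP ERR cell line, compounds transferred in DMSO after 6 h plating, 18 h incubation at 37 C, ONE-Glo luminescence endpoint.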

[14] = qHTS RealTime-Glo MT Cell Viability Assay in HepG2 cells - 24 hour (AID 1224867); note: nearly all actives have a fitted effect of over 50% in size
Method in brief: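 HepG2 suspension premixed with RealTime-Glo reagents is plated at 600 cells per well and left 5 h at 37 C/5% CO2. Compounds in DMSO then go in, and bioluminescence reflecting viable cell number is recorded over 40 h.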

[15] = A CellTox Green Cytotoxicity Assay to monitor cytotoxicity in HEK293 cells - 0 hour (AID 1224869); note: nearly all actives have a fitted effect of over 50% in size
Method in brief: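 Dead-cell fluorescence measured kinetically: asymmetric cyanine dye, HEK293, 600 cells/well, 5 h settle, 23 nL cpd/DMSO, 37 C, reads 0–40 h every 8 h.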

[16] = molecular target: Nuclear receptor subfamily 1 group I member 3 (Homo sapiens) (UniProt Q14994); assay: qHTS assay to identify small molecule antagonists of the constitutive androstane receptor (CAR) signaling pathway (AID 1224838);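 note: HepG2 cells stably expressing hCAR with CYP2B6 luciferase reporter stimulated by CITCO; nearly all actives have a fitted effect of over 40% in size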; note: potency is the fitted concentration of half-maximal effect
Sequence of Nuclear receptor subfamily 1 group I member 3 (Homo sapiens) (Q14994 whole entry, looked up): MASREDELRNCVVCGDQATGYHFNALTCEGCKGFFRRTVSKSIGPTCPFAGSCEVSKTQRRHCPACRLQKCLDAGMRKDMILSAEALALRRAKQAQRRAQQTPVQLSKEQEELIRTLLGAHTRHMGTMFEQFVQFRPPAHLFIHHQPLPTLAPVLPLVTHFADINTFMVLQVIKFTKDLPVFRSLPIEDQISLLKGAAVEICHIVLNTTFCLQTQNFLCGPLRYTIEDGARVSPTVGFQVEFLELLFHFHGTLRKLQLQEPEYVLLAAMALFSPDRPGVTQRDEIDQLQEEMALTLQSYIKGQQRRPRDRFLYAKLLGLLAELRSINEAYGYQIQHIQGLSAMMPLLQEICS
Method in brief: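 Luminescence from a CYP2B6-2.2kb promoter reporter in hCAR-expressing HepG2 cells reflects CAR signaling. Cells received compounds at 15 concentrations and 50 nM CITCO (final), then incubated 24 h at 37 C/5% CO2.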

[17] = molecular target: Nuclear receptor subfamily 1 group I member 3 (Homo sapiens) (UniProt Q14994); assay: qHTS assay to identify small molecule agonists of the constitutive androstane receptor (CAR) signaling pathway (AID 1224839); note: nearly all actives have a fitted effect of over 15% in size; note: potency is the fitted concentration of half-maximal effect;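 for activation: HepG2 cells stably carrying human CAR and a CYP2B6 luciferase reporter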
Method in brief: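 Stable hCAR/CYP2B6-2.2kb HepG2 line in DMEM with 10% FBS; compounds (15 concentrations) and 0.75 uM PK11195 final, 24 h at 37 C/5% CO2, then ONE-Glo luminescence after 30 min.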

[18] = qHTS assay to identify small molecule agonists of H2AX (AID 1224845; active = well fitted activation curve with a large enough effect in the signal ratio in the repeat runs, not every such curve was filed as active; the % refers to the signal ratio)
Method in brief: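 Phospho-H2AX Ser139 measured by HTRF (ex 320 nm; em 665 and 620 nm) after 24 hr antibody incubation. Compounds, 15 concentrations, 0.76% DMSO, were applied to CHO-K1 cells for 3hr at 37C before lysis.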

[19] = qHTS RealTime-Glo MT Cell Viability Assay in HEK293 cells - 32 hour (AID 1224868); note: nearly all actives have a fitted effect of over 50% in size; note: potency is the fitted concentration of half-maximal effect
Method in brief: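 Reads taken at 0, 8, 16, 24, 32 and 40 h from the same wells. HEK293 cells (600/well) carried RealTime-Glo reagents from seeding, with compound added after a 5 h settle at 37 C.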
% is set by controls: 0 for no effect and ±100 for the full control effect.

Oc1c(Cl)cc(Cl)c(Cl)c1Cl
inactive: Potency [1] | Potency [2] | Potency [3] | Potency [4] | Potency [5] | Potency [7] | Potency [8] | Potency [9] | outcome [10] | activity change, positive = activation ([13]; at 92.4 µM (top of the series)) -46.5% and -37.8% | Potency [14] | Potency [15]
active: Potency [6] 59.8 µM and 54.5 µM | Potency [11] 111 µM | Potency [12] 53.3 µM and 48.6 µM

O=C(O)c1ccc([N+](=O)[O-])cc1
inactive: Potency [1] | Potency [2] | Potency [3] | Potency [4] | Potency [16] | Potency [17] | Potency [5] | Potency [9] | Potency [18] | outcome [10] | Potency [11] | Potency [14] | Potency [19] | Potency [15]

Cc1ccc(N)c(S(=O)(=O)O)c1
inactive: Potency [1] | Potency [2] | Potency [3] | Potency [4] | Potency [5] | Potency [8] | Potency [9] | Potency [18] | outcome [10] | Potency [11] | Potency [14] | Potency [19] | Potency [15]

c1ccc2[nH]cnc2c1
inactive: Potency [1] | Potency [2] | Potency [3] | Potency [4] | Potency [16] | Potency [17] | Potency [5] | Potency [9] | Potency [18] | outcome [10] | Potency [11] | Potency [14] | Potency [19] | Potency [15]

O=C(Cl)c1c(Cl)c(Cl)c(C(=O)Cl)c(Cl)c1Cl
inactive: Potency [1] | Potency [3] | Potency [4] | Potency [16] | Potency [17] | Potency [5] | Potency [6] | Potency [7] | Potency [9] | Potency [18] | outcome [10] | Potency [11] | Potency [12] | activity change, positive = activation ([13]; at 92.4 µM (top of the series)) 2.78% and 1.3% | Potency [14] | Potency [15]

NCCc1ccc(O)c(O)c1
inactive: Potency [2] | Potency [3] | Potency [5] | Potency [9] | Potency [11] | Potency [14] | Potency [19] | Potency [15]
54.6 µM (active) and inactive: Potency [1]

Cc1cc(=O)[nH]c(C(C)C)n1
inactive: Potency [1] | Potency [3] | Potency [4] | Potency [16] | Potency [17] | Potency [5] | Potency [6] | Potency [7] | Potency [8] | Potency [9] | Potency [18] | outcome [10] | Potency [11] | Potency [12] | activity change, positive = activation ([13]; at 92.4 µM (top of the series)) 2.86% and -3.8% | Potency [14] | Potency [15]

CC1=C(CC(=O)O)c2cc(F)ccc2/C1=C\c1ccc(S(C)=O)cc1 (stereo unspecified)
61.1 µM (active) and inactive: Potency [17]
inactive: Potency [1] | Potency [2] | Potency [3] | Potency [4] | Potency [16] | Potency [5] | Potency [8] | Potency [9] | Potency [18] | Potency [11] | Potency [14] | Potency [15]

CN(C)c1ccc(C(=N)c2ccc(N(C)C)cc2)cc1
active: Potency [1] 24 µM and 20.9 µM | Potency [3] 24 µM and 23.4 µM | Potency [4] 24 µM and 26.3 µM | Potency [16] 52.4 µM | Potency [5] 30.3 µM and 20.9 µM | Potency [11] 39.6 µM and 24.4 µM | Potency [19] 3.05 µM and 2.97 µM
inactive: Potency [17] | Potency [9] | outcome [10] | Potency [15]
55.7 µM (active) and inactive: Potency [2]

CC(=O)[C@@]1(O)CC[C@H]2[C@@H]3CCC4=CC(=O)CC[C@]4(C)[C@H]3CC[C@@]21C
inactive: Potency [1] | Potency [2] | Potency [5] | Potency [8] | Potency [9] | Potency [18] | Potency [11] | Potency [14] | Potency [15]

CCOC(=O)/C=C\C(=O)OCC
1.73% (inactive) and 0.529% (active): activity change, positive = activation ([13]; at 92.4 µM (top of the series))
inactive: Potency [1] | Potency [2] | Potency [3] | Potency [4] | Potency [5] | Potency [6] | Potency [7] | Potency [8] | Potency [9] | Potency [18] | outcome [10] | Potency [11] | Potency [12] | Potency [14] | Potency [15]

C=C(C)C(=O)OCCC[Si](OC)(OC)OC
inactive: Potency [1] | Potency [2] | Potency [3] | Potency [4] | Potency [5] | Potency [8] | Potency [9] | Potency [18] | outcome [10] | Potency [11] | Potency [14] | Potency [19] | Potency [15]

OC[C@@H](O)[C@H](O)[C@H](O)[C@@H](O)CO
inactive: Potency [1] | Potency [2] | Potency [3] | Potency [4] | Potency [5] | Potency [6] | Potency [7] | Potency [8] | Potency [9] | Potency [18] | outcome [10] | Potency [11] | Potency [12] | activity change, positive = activation ([13]; at 42.5 µM (top of the series)) 4.66% and 4.1% | Potency [14] | Potency [19] | Potency [15]

CC1(C)CC(N=C=O)CC(C)(CN=C=O)C1 (stereo unspecified)
inactive: Potency [1] | Potency [2] | Potency [3] | Potency [4] | Potency [17] | Potency [5] | Potency [8] | Potency [9] | Potency [18] | outcome [10] | Potency [11] | Potency [14] | Potency [15]

CC(C)Cc1ccccc1
inactive: Potency [1] | Potency [2] | Potency [3] | Potency [4] | Potency [5] | Potency [8] | Potency [9] | Potency [18] | outcome [10] | Potency [11] | Potency [14] | Potency [19] | Potency [15]

Nc1cc(-c2ccncc2)c[nH]c1=O
inactive: Potency [1] | Potency [2] | Potency [3] | Potency [4] | Potency [5] | Potency [6] | Potency [7] | Potency [8] | Potency [9] | Potency [18] | Potency [11] | Potency [12] | activity change, positive = activation ([13]; at 42.5 µM (top of the series)) -5.23% | activity change, positive = activation ([13]; at 92.4 µM (top of the series)) -0.579% | Potency [14] | Potency [15]

O=S(=O)(Oc1ccc(Cl)cc1Cl)c1ccccc1
inactive: Potency [1] | Potency [3] | Potency [4] | Potency [16] | Potency [5] | Potency [6] | Potency [8] | Potency [9] | Potency [18] | outcome [10] | Potency [12] | activity change, positive = activation ([13]; at 92.4 µM (top of the series)) -20% and 8.74% | Potency [14] | Potency [15]
active: Potency [17] 15.6 µM and 48.6 µM | Potency [11] 91.4 µM and 50.5 µM
